Source: PubChem BioAssay (National Center for Advancing Translational Sciences (NCATS))
The list is not random: actives were taken first. Their share in the collection is about 12%.
Sfp inh = qHTS Assay for Inhibitors of Bacillus subtilis Sfp phosphopantetheinyl transferase (PPTase); 4'-phosphopantetheinyl transferase ffp (Bacillus subtilis), Q9F4F7; Biochemical Sfp PPTase activity, qHTS; Potency, µM, for inactives: largest response in the series, negative = inhibition, actives largely listed as inhibitors; 310,000 compounds, 3.5% hits; AID 1490, 2009;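 note: the enzyme is Sfp with the accession as filed and its product quenches rhodamine fluorescence; 0% = enzyme reaction without inhibitor and -100% = no enzyme wells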
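Reaction rates are the 30-min fluorescence difference (ex 525, em 598 nm) in wells containing 15 nM Sfp, 5 uM rhodamine-CoA and 12.5 uM BHQ-2-YbbR at pH 7.6 with 10 mM MgCl2.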
BAZ2B inh = qHTS Assay for Inhibitors of BAZ2B; Bromodomain adjacent to zinc finger domain protein 2B (Homo sapiens), Q9UIF8; AlphaScreen BAZ2B-H3K14Ac peptide displacement; Potency, µM (doses to about 114 µM), without a hit: top-dose activity change, negative = inhibition, actives largely listed as inhibitors; 360,000 compounds, 4.4% hits; AID 504333, 2011; note: % is set by controls: 0 for no effect and ±100 for the full control effect; nearly all actives have a fitted effect of over 60% in size
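In this displacement format the biotinylated H3(5-23) peptide acetylated at Lys14 serves as ligand at 50 nM, with BAZ2B at 50 nM in PBS pH 7.4 containing 0.01% Tween-20. Donor and acceptor beads are 10 ug/mL final.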
HP1b chromo inh = HTS for Inhibitors of HP1-beta Chromodomain Interactions with Methylated Histone Tails | AlphaScreen HP1-beta / biotin-H3K9me3 peptide binding | Potency, µM (highest dose often 114 µM), for the others: at the top dose activity change, negative = inhibition, actives largely listed as inhibitors | Chromobox protein homolog 1 (Homo sapiens), P83916 | 390,000 compounds, 0.56% hits | AID 540317, 2011; note: nearly all actives have a fitted effect of over 70% in size
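Compound inhibition of the preformed complex between 50 nM HP1-beta and 50 nM biotinylated H3K9me3 peptide was read by AlphaScreen. Buffer was PBS pH 7.4 with 0.01% Tween-20. Incubations ran 30 min at room temperature, with 10 ug/mL donor/acceptor beads.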
JMJD2A Tudor inh = qHTS Assay for Inhibitors of JMJD2A-Tudor Domain; Lysine-specific demethylase 4A (Homo sapiens), O75164; AlphaScreen JMJD2A-Tudor / H3K4me3 peptide binding; Potency, µM (titrated, usually from 114 µM), inactives show at the highest dose activity change, negative = inhibition, most hits filed as inhibitors; 390,000 compounds, 4.4% hits; note: % is set by controls: 0 for no effect and ±100 for the full control effect; nearly all actives have a fitted effect of over 50% in size
G9a inh = qHTS Assay for Inhibitors of Histone Lysine Methyltransferase G9a; G9a H3K9 monomethylation, AlphaScreen, 2 h; Potency, µM (highest dose often 102 µM), for inactives: top-dose activity, negative = inhibition, most hits filed as inhibitors; 350,000 compounds, 8.8% hits; note: % is set by controls: 0 for no effect and ±100 for the full control effect; nearly all actives have a fitted effect of over 75% in size
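Step 1: enzyme (final 20 nM) with compound, 15 min RT. Step 2: substrate peptide 500 nM and SAM 20 uM, 2 h RT. Step 3: anti-H3K9me1 antibody and AlphaScreen beads, 10 min, then plate read.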
TDP1 inh = qHTS Assay for Inhibitors of Tyrosyl-DNA Phosphodiesterase (TDP1); recombinant TDP1, AlphaScreen DNA substrate cleavage; Potency, µM (doses to about 130 µM), for the others: top-dose activity change, negative = inhibition, most hits filed as inhibitors; 350,000 compounds, 0.28% hits; AID 485290, 2010; note: % is set by controls: 0 for no effect and ±100 for the full control effect; nearly all actives have a fitted effect of over 40% in size
Target sequence (Q9NUW8 whole entry, looked up): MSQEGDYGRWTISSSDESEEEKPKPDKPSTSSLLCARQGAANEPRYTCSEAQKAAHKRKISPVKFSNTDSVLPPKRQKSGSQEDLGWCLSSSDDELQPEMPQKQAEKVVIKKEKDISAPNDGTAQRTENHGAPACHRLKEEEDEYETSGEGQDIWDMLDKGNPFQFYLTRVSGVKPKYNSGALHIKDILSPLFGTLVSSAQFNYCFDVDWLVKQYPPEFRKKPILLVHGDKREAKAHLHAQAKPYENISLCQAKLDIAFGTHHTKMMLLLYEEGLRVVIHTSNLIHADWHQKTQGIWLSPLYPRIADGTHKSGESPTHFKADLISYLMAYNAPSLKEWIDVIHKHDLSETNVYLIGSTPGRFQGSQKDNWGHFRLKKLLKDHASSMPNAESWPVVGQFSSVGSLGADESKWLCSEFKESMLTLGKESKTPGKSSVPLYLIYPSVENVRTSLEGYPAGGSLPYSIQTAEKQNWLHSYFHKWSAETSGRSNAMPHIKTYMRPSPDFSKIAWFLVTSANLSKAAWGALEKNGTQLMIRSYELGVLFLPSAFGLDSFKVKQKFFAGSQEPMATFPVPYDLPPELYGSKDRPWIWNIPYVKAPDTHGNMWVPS
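Enzyme-compound mixtures sat 15 min at room temperature, followed by a 5 min reaction with 15 nM final substrate and 10 min with AlphaScreen beads. Recombinant human Tdp1 was used at 1 nM final.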
* marks the source's active call; other numbers are inactive results; ? = inconclusive; . = no result given; ! = a repeat was not active; [ ] = dose if it differs, or a comment. Calls come from the whole dose curve; as a rule, active = well fitted curve in the direction sought with a large enough effect; inconclusive = small, poorly fitted or top-dose-only effect, or another doubt; inactive = no such curve, though single readings can be large; an effect the other way counts as inactive or inconclusive. Potency is the fitted concentration of half-maximal effect.

SMILES | Sfp inh | BAZ2B inh | HP1b chromo inh | JMJD2A Tudor inh | G9a inh | TDP1 inh
CCOC(=O)c1ccc(S(=O)(=O)NNC(=O)COc2cccc(C)c2)cc1 | 18% | -1% | 41% | 7%[57.1 µM] | -19%[59 µM] | 4%
O=[N+]([O-])c1cc(/C=N\Nc2nccs2)ccc1O | 14µM* | 4µM* | . | . | -6%[2.33 µM] | ?
CCc1ccc(CNC(=O)c2c(C)oc3ncnc(N4CCOCC4)c23)cc1 | . | 11%[57.1 µM] | 36% | -10% | 6%[59 µM] | 1%
CCOC(=O)C1CCCN(C2=NC(=O)/C(=C/c3ccc(N(C)C)cc3)S2)C1 (centres undefined) | -12% | 45µM* | 35% | -26% | 40µM* | .
CCCCN(C)CCNC(=O)c1ccc2c(c1)NC(=O)CN2 | . | 0% | 2% | 1% | 3%[59 µM] | 5%
CC(=O)c1sc(NC(=O)CCS(=O)(=O)c2ccc(C)cc2)nc1C | . | 5% | 42% | -16% | -8% | 2%
Nc1ccccc1SCc1csc(-c2ccc(Cl)cc2)n1 | 14µM* | 13% | 62% | 32% | 35µM* | -3%
CCCCOCC(O)CCc1n[nH]c(=S)n1-c1ccccc1 (centres undefined) | ? | -15% | 50% | ? | . | .
CCN(c1ccccc1)S(=O)(=O)c1ccc(C(=O)Nc2nnc(-c3ccco3)o2)cc1 | 28% | . | 34% | -21% | 50µM* | 9%
CCOC(=O)c1cnc2c(cnn2C)c1NCCC#N | -3% | 5% | 16% | -4% | -29%[12.7 µM] | 3%
O=C(/C=C/c1ccc2c(c1)OCCCO2)c1ccc2ccccc2c1O | 40µM* | 10µM* | 25µM* | 28µM* | 11µM* | 12%
Cc1ccc(OCc2n[nH]c(=S)n2-c2ccc(Cl)cc2)cc1 | 6% | -38% | 12% | ? | 3.2µM* | .
CCOC(=O)Cc1csc(N/N=C/c2ccccc2)n1 | -15% | -12% | 26% | -25% | 14%[59 µM] | 3%
Cc1ccc(S(=O)(=O)N2CCCCC2C(=O)NCc2ccco2)cc1 (centres undefined) | 56µM* | -32% | -8% | -22% | 28µM* | 1%
CC(=O)C1C(=O)CC(c2ccc(Cl)cc2)CC1=O (centres undefined) | 18% | -23% | 9% | ? | 56µM* | 1%
Cc1ccc(C(=O)Nc2nnc(-c3ccncc3)o2)cc1 | 5% | 56µM* | 50% | -14% | 2% | 7%
COc1ccccc1-c1noc(-c2ccc(NCCc3ccccc3)c([N+](=O)[O-])c2)n1 | . | -4% | 19% | -24% | ? | 11%
CCCn1c(N)c(N(CCOC)C(=O)c2ccc([N+](=O)[O-])cc2Cl)c(=O)[nH]c1=O | 2% | 8% | 4% | -9% | 50µM* | -6%
Cc1ccc(-c2cc(-c3ccco3)c(C#N)c(=O)[nH]2)cc1 | ? | 50µM* | 17% | 79µM* | -132%[59 µM] | .
O=C(NC1CCCCCCC1)c1ccc(Br)o1 | 11% | 13% | 25% | -2% | 7% | .
Cc1ccccc1OC(C)C(=O)NCCNC(=O)C(C)Oc1ccccc1C (centres undefined) | . | . | 22%[57 µM] | -7%[57.1 µM] | . | 1%
CCOc1ccc2nc(Cl)sc2c1 | -33% | 15% | 2% | -3% | 35µM* | 7%
Cc1ccc(C)c(CN2C(=O)c3ccccc3S(=O)(=O)c3ccc(C(=O)N4CCCC4)cc32)c1 | . | -22% | 28% | -13% | 1%[59 µM] | 3%
CC(C)(C)n1cnc2cc(NC(=O)c3cccs3)ccc21 | -7% | -20% | 38% | -14% | 40µM* | 6%
O=S(=O)(CCN1CCN(c2ccccc2O)CC1)c1cc(Cl)ccc1Cl | . | 1% | 22% | -22% | 45µM* | 6%
SMILES | Sfp inh | BAZ2B inh | HP1b chromo inh | JMJD2A Tudor inh | G9a inh | TDP1 inh
CN(C)CCCNC(=O)c1cc(C(=O)c2c(Cl)cccc2Cl)c[nH]1 | 6% | -11% | -7% | ? | ? | .
O=[N+]([O-])c1ccc(NC2CCCC2)cc1 | 4% | -29% | -1% | -36% | -6%[59 µM] | 2%
Fc1cc(Br)ccc1COc1ccc(-c2nnco2)cc1 | 10% | -2% | 11% | -12% | 18% | 2%
CCCn1c(N2CCN(CC(=O)Nc3ccc4c(c3)OCCO4)CC2)nc2ccccc21 | -4% | ? | 27% | ? | 50µM* | 4%
COc1cc(S(=O)(=O)N(Cc2ccco2)C2CCCC2)ccc1-n1cnnn1 | ? | 2% | 42% | -34% | 32µM* | 6%
CC(C)C1=CC2=CCC3C(C)(C(=O)O)CCCC3(C)C2CC1 (centres undefined) (tested in a mixture with another compound) | 3% | -2% | . | . | 71µM* | 2%
Clc1ccc(C2=CC(c3ccco3)n3ncnc3N2)cc1 (centres undefined) | ? | ? | 27% | ? | 8.9µM* | 8%
O=C(Nc1ccc(N2CCC(N3CCCCC3)CC2)c(C(=O)O)c1)c1ccc(Br)cc1 | . | 79µM* | 14% | ? | -31%[59 µM] | -14%
Cc1cc(=O)[nH]c(SCC(=O)c2ccc3c(c2)NC(=O)CO3)n1 | 2% | -3% | 8% | -18% | -39%[59 µM] | 0%
Cc1ccc(-c2cc(C(=O)Nc3ccc(S(=O)(=O)Nc4nccs4)cc3)c3ccccc3n2)c(C)c1 | 20µM* | ? | ? | ? | 28µM* | 11%
CCOC(=O)CNC(=O)CSc1nnc(NC(=O)c2ccc(C)cc2)s1 | 15% | . | 18% | -14% | -44% | 1%
CC(CCc1ccccc1)NC(=O)CCNC(=O)c1ccccc1Cl (centres undefined) | . | . | 31% | -1% | . | 0%
O=C(Oc1ccccc1)N1CCC2(CC1)CN(c1ncccn1)C2 | 2% | . | . | . | 32%[12.7 µM] | .
COc1cc(C(=O)NCC(=O)N/N=C(\C)Cc2ccccc2)cc(OC)c1OC | 1% | -20% | 39% | -14% | 11% | 0%
O=C(Nc1ccc(Cl)cc1Cl)c1n[nH]c(Cn2cncn2)n1 | 5% | 56µM* | 28% | ? | 18%[12.7 µM] | -2%
Cc1ccc(-c2nc(CS(=O)CC(=O)N3CCN(c4ccc(F)cc4)CC3)c(C)o2)cc1 (centres undefined) | 4% | 28µM*! | 47% | ? | 14µM*! | 7%
O=C(NNC(=O)c1ccccc1O)c1cc2ccccc2o1 | . | 10% | 32% | -9% | -41%[0.501 µM] | .
